Assay outcomes (PubChem)
Hits are enriched below; roughly 19% of the tested compounds scored in any of these assays.
ASM inhibitor – inhibitors of human secretory acid sphingomyelinase. placental ASM, HMU-PC fluorogenic substrate, 60 min. AID 504937. Potency, µM (titrated, usually from 57.5 µM), for inactives: top-dose activity change, negative = inhibition, hits mostly inhibitors. 340,000 compounds, 0.006% hits; further: potency means the concentration at half of the fitted maximal effect
Target sequence (P17405 47-631 limits assumed): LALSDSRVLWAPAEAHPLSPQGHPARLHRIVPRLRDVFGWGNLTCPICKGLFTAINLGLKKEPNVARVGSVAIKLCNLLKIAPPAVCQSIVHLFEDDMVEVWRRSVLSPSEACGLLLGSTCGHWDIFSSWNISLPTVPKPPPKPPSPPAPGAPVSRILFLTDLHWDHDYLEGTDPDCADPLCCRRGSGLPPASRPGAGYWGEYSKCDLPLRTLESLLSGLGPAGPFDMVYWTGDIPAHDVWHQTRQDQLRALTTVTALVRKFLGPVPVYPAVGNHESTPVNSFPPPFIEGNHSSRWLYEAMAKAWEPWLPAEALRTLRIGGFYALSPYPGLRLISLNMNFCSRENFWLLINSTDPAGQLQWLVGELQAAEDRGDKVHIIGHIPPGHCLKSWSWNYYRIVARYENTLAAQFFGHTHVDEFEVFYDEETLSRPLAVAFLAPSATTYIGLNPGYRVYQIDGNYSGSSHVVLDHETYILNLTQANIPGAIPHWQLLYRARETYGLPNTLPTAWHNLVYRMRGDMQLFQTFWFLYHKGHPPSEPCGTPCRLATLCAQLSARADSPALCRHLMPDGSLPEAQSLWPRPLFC
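Fluorogenic HMU-PC substrate (9 uM final) is turned over by placental ASM in 60 min at 37 C after a 10 min compound preincubation. Reaction ended by alkaline stop (pH 10), with fluorescence read at 386/447 nm.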
TGFb inhibitor – blocks TGF-b signaling; HepG2 CAGA-GFP TGF-b/SMAD3 reporter, GFP fluorescence, 18 h; TGF-beta stimulated, 500 pg/mL final; Potency, µM (series often up to 46.1 µM), for inactives: at the highest dose activity, negative = inhibition, most hits filed as inhibitors; 410,000 compounds, 1.2% hits; further: potency means the concentration at half of the fitted maximal effect; on the % scale 0 is the no-effect control and ±100 the full control effect; nearly all actives have a fitted effect of over 65% in size
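Smad-responsive CAGA-GFP expression was quantified in HEPG2 cells exposed to compounds and 500 pg/mL final TGF-beta for 18 h at 37 degrees C; unstimulated wells defined full inhibition.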
TDP1 cell noCPT – qHTS for Inhibitors of human tyrosyl-DNA phosphodiesterase 1 (TDP1): qHTS in cells in absence of CPT; AID 686978, 2013; DT40 Tdp1-/- hTDP1 cells, no CPT, ATP luminescence, 48 h; 420,000 compounds, 15% hits; Potency, µM (highest dose often 46.2 µM), for the others: at the top dose activity change, negative = growth inhibition, actives largely listed as inhibitors; further: potency means the concentration at half of the fitted maximal effect; on the % scale 0 is the no-effect control and ±100 the full control effect; nearly all actives have a fitted effect of over 55% in size
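No-CPT arm: Tdp1-/-;hTDP1 DT40 cells (400/well) plus compounds, incubated ≥48 hr at 37 °C. Readout CellTiter-Glo luminescence.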
HepG2 tox – counter-screen for TGF-b inhibitors: cytotoxicity in HepG2 cells; HepG2 CAGA-GFP viability, ATP luminescence, 18 h; 410,000 compounds, 0.76% hits; AID 588856; Potency, µM (titrated, usually from 46.1 µM), inactives show at the highest dose activity change, negative = cytotoxicity, actives largely listed as cytotoxic; further: potency means the concentration at half of the fitted maximal effect
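HepG2 CAGA-GFP cells (1000/well, DMEM with 1% FBS) received compound, then TGF-beta at 500 pg/mL final, and were incubated 18 hours at 37 degrees C. Viability was read by CellTiter-Glo luminescence. Media-only wells were set as complete cell-killing and DMSO as no toxicity.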
TDP1 cell CPT – DT40-hTDP1 cell growth loss with CPT; chicken DT40 Tdp1-/-;hTDP1 cells + 20 nM CPT, ATP luminescence, 48 h; 420,000 compounds, 12% hits; Potency, µM (series often up to 46.2 µM), without a hit: at the highest dose activity change, negative = growth inhibition, hits mostly inhibitors; further: potency means the concentration at half of the fitted maximal effect; on the % scale 0 is the no-effect control and ±100 the full control effect; nearly all actives have a fitted effect of over 55% in size
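Chicken DT40 Tdp1-/- cells stably complemented with human TDP1 were seeded at 400 cells/well in medium containing 20 nM camptothecin, exposed to pin-transferred compounds, and grown at 37 °C for at least 48 hr. Viability was read as ATP luminescence.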
IL-1B inflam inh – inhibitors of inflammasome signaling (IL-1 beta secretion) | THP-1 LPS/ATP IL-1B secretion, AlphaLISA, 16 h; hits give low values | 360,000 compounds, 4.7% hits | AID 743279 | activity change, % at 57.5 µM; in the data active means activity change below about -50%; inconclusive means mostly about -30% to -49%; further: on the % scale 0 is the no-effect control and ±100 the full control effect
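Secreted IL-1B measured by AlphaLISA bead assay after 16 h compound exposure of THP-1 cells; compounds (final up to 57.5 uM) added 1 h before LPS (250 ng/mL) and ATP (1.25 mM) stimulation; lower signal means less secretion.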
* = called active by the depositor; i = inactive; ? = inconclusive; . = no result shown; ! = not active in a repeat. Unless noted, the call rests on the fitted dose curve; in most records, active means well fitted curve in the direction sought with a large enough effect; inconclusive means small, poorly fitted or top-dose-only effect, or another doubt; inactive means no such curve, though single readings can be large; an effect the other way counts as inactive or inconclusive.

SMILES | ASM inhibitor | TGFb inhibitor | TDP1 cell noCPT | HepG2 tox | TDP1 cell CPT | IL-1B inflam inh
COP(=O)(OC)OC=C(Cl)Cl | . | . | 12µM* | . | ? | .
C[C@]12CCC(=O)C[C@@H]1CC[C@@H]1[C@@H]2CC[C@]2(C)[C@@H](O)CC[C@@H]12 | 3% | -7% | -22% | -17% | 9% | 22
Cc1ccc(N2C(=O)NC(=O)/C(=C\c3cc(C)n(-c4sc5c(c4C#N)CCCC5)c3C)C2=O)cc1 | ? | ? | ? | -34% | ? | -84*
CCc1ccc(-n2nc(C)c3c2NC(=O)CSC3c2ccc(C(=O)OC)cc2)cc1 (stereo unspecified) | . | -19% | 13µM* | -25% | 15µM* | .
CC(=O)c1cccc(NC(=O)C2CCN(S(=O)(=O)c3ccc4c(c3)oc(=O)n4C)CC2)c1 | . | -10% | ? | -33% | -22% | .
Cn1c(=O)oc2cc(S(=O)(=O)N3CCC(C(=O)N4CC=C(c5ccccc5)CC4)CC3)ccc21 | -17% | -19% | 12µM* | -29% | 23µM* | -8
Cc1cccc(CC(c2cccc(C)c2)N(C)C)c1 (stereo unspecified) | 2% | 8% | -17% | -11% | -24% | -5
CCc1ccc2nc(N3CCC(C(=O)N4CCC5(CC4)OCCO5)CC3)sc2c1 | 7% | -19% | 16µM* | -32% | 12µM* | -25
COc1ccc(N2C(=O)/C(=C/c3cccs3)C(=O)NC2=S)cc1 | -3% | -7% | 3.7µM* | -10% | 5.2µM* | 3
COc1ccc(NC(=O)CSc2oc(-c3cccs3)nc2S(=O)(=O)c2ccccc2)c(OC)c1 | . | 2% | 23µM* | 8% | 21µM* | .
C/C(O)=C1\C(=O)[C@@H]2[C@H]3c4c[nH]c5cccc(c45)C[C@H]3C(C)(C)N2C1=O | . | . | 8.3µM* | . | 10µM* | .
CCCCCC1C(=O)O[C@H](C)[C@@H](NC(=O)c2cccc(NC=O)c2O)C(=O)OC(C)C1OC(=O)CC(C)C (stereo partly specified) | . | . | 0.046µM* | . | 0.046µM* | .
CCn1cc(CN(C)S(=O)(=O)c2ccc3ccccc3c2)c(C)n1 | 0% | 0% | 5.8µM* | 1% | 5.2µM* | 8
OC(COCc1ccc(Cl)cc1)CN1CC=C(c2ccccc2)CC1 (stereo unspecified) | -3% | ? | 10µM* | 28µM*! | 16µM* | -70*!
COc1ccc(NC(=O)CCn2cc(C)c3ccccc32)cc1 | -3% | ? | ? | -25% | -23% | -27
CCn1c(O)c(N=Nc2ccc(S(=O)(=O)N3CCOCC3)cc2)c(=O)n(CC)c1=S | -17% | -12% | -1% | -44% | -13% | -84*
CCOc1cc2c(cc1OCC)-n1cccc1C(c1cccc(F)c1)NC2 (stereo unspecified) | 7% | -2% | ? | -13% | 21µM* | ?
CCOc1ccc2nc(NC(=O)c3cccn(Cc4ccccc4C)c3=O)sc2c1 | . | -12% | 2% | -6% | 2% | .
Cc1cccc(NC(=O)Cn2cc(C(=O)c3ccccc3)c3ccccc32)c1C | . | -25% | ? | -14% | ? | .
Cc1ccc(-c2nc(S(=O)(=O)c3ccc(C)cc3)c(SCC(=O)Nc3ccc(F)cc3)o2)cc1 | . | 12% | 23µM* | 5% | 16µM* | .
CCOc1ccc(CC(=O)Nc2ccc3c(c2)N(C)C(=O)c2ccccc2S3)cc1OCC | . | -30% | ? | -18% | ? | .
O=P(OC1CCCCC1)(OC1CCCCC1)C(O)c1c(Cl)cccc1Cl (stereo unspecified) | -2% | -21% | ? | -51% | ? | -26
CCOC(=O)c1c(-n2c(C)cc(/C=C3/C(=O)NC(=O)N(CC)C3=O)c2C)sc2c1CCCC2 | ? | -25% | ? | -17% | 16µM* | 6
COC(=O)C1=C(c2ccccc2OCc2ccccc2)C[C@@H]2CC[C@H]1N2C(=O)NCc1ccc(Cl)cc1 | -1% | ? | ? | 5% | ? | -30
COc1ccc(-c2ccc3c(c2)CN(C(=O)CCc2ccccc2)Cc2cnnn2-3)cc1 | . | ? | ? | 0% | ? | -17
SMILES | ASM inhibitor | TGFb inhibitor | TDP1 cell noCPT | HepG2 tox | TDP1 cell CPT | IL-1B inflam inh
Cn1cc(C=C(C#N)C#N)c2ccccc21 | -3% | 53% | 12% | -3% | 7% | -3
O=c1cccc2n1CC1CC2CN(C(c2ccccc2)c2sc3ncnn3c2O)C1 (stereo unspecified) | 3% | -12% | 8% | 5% | -7% | 18
C=CCc1c(C)nc(C)nc1N/N=C/c1ccc(N(C)C)cc1 | 211% | ? | 21µM* | -53% | 4.6µM* | 20
O=C(C[n+]1ccn(CCCNP2(=O)C=C(c3ccccc3)OC(c3ccccc3)=C2)c1)c1ccccc1 | 0% | 1% | ? | -24% | ? | -55*
C#C[C@]1(O)CCC2C3C(=O)C=C4C=CCC[C@]4(C)C3CC[C@@]21C (stereo partly specified) | -5% | -6% | ? | -37% | -23% | -9
O=C(c1ccc(F)cc1)N1CCC(N2CCCCCC2)CC1 | 1% | ? | 0% | 2% | -15% | 21
CN1C(CC(=O)c2ccccc2)CCCC1CC(O)c1ccccc1 (stereo unspecified) | -1% | -4% | -20% | -30% | ? | -18
S=P(N1CCOCC1)(N1CC1)N1CC1 | 33% | 7% | 6.5µM* | -22% | 5.2µM* | 5
Cc1noc(C)c1CC(=O)N1CCCC(N2CCN(c3ccccc3F)CC2)C1 (stereo unspecified) | -4% | 0% | -14% | -8% | -11% | -4
C[C@H](CO)N1C[C@H](C)[C@@H](CN(C)C(=O)Nc2ccc(C(F)(F)F)cc2)Oc2c(NS(=O)(=O)c3cccs3)cccc2C1=O | -9% | -27% | ? | -1% | ? | -5
CCc1ccc(-n2nc(C)c3c2NC(=O)CSC3c2ccc(OC)cc2OC)cc1 (stereo unspecified) | . | -16% | 23µM* | -16% | 18µM* | .
